From PubChem BioAssay AID504340 (NMMLSC, 2011)
Calls of active or inactive are those of the source.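 How the source made its calls: active means GFP response above 150% of the DMSO control; inconclusive means Under 70 cell events counted for a yeast strain; inactive means the rest.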

Test: yeast TOR pathway CIT2-GFP reporter retest – flow cytometry, third cherry pick, single plex, confirmation (AID 504340);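 further: median GFP fluorescence over all cells with no mother versus daughter split; sample signal as a ratio to the plate DMSO mean so 100% equals DMSO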
Settings: S. cerevisiae CIT2-GFP strain, 3 h, at 10 µM, hits give high values

| SMILES | GFP response vs DMSO |
| --- | --- |
| Nc1cccc2c1C(=O)c1ccc(Cl)cc1C2=O | 107% (inactive) |
| O=C(Nc1cccc(Cl)c1)ON=C1c2ccccc2-c2ccccc21 | 101% (inactive) |
| Cn1c(NCCO)nc2c(c1=O)C1(CCCCC1)Cc1ccccc1-2 | 116% (inactive) |
| Cc1cccc(Nc2cc(=O)[nH]c(=O)[nH]2)c1 | 94.5% (inactive) |
| COc1ccccc1Nc1nc(NCC(C)C)nc(N)c1[N+](=O)[O-] | 114% (inactive) |
| Oc1ccc(Cl)c2cccnc12 | 103% (inactive) |
| CCC(C)Nc1nc(N)c([N+](=O)[O-])c(Nc2cc(OC)ccc2OC)n1 (centres undefined) | 101% (inactive) |
| Cc1ccc2c(C)ccc(O)c2n1 | 106% (inactive) |
| COc1ccc(NC(=O)O/N=C2/CCCc3ccc(OC)cc32)cc1 | 104% (inactive) |
| Cc1cccc(C)c1Nc1ncnc(N)c1[N+](=O)[O-] | 103% (inactive) |
| COc1cc(=O)n(C)c2c(O)cccc12 | 92.8% (inactive) |
| COc1ccccc1-c1cc(C(F)(F)F)nc(S(C)(=O)=O)n1 | 106% (inactive) |
| COc1cccc(NC(=O)CC(C)=O)c1 | 106% (inactive) |
| C=CCNc1nc(N)c([N+](=O)[O-])c(Nc2cccc(Cl)c2)n1 | 114% (inactive) |
| O=C(Nc1ccccc1)O/N=C1\CCCCC1c1ccc([N+](=O)[O-])cc1[N+](=O)[O-] (centres undefined) | 101% (inactive) |
| Cn1c(NCCCO)nc2c(c1=O)C1(CCCCC1)Cc1ccccc1-2 | 117% (inactive) |
| COc1ccc(OC)c(Nc2nc(NCCC(C)C)nc(N)c2[N+](=O)[O-])c1 | 103% (inactive) |
| COc1cc(OC)cc(C(=O)Nc2ccc(-c3nc4ccccc4o3)cc2)c1 | 112% (inactive) |
| Cc1nc(Nc2ccc(Br)cc2Br)c([N+](=O)[O-])c(=O)[nH]1 | 103% (inactive) |
| COc1ccc(N/C(C)=C/C(=O)c2ccccc2)cc1 | 94.5% (inactive) |

| SMILES | GFP response vs DMSO |
| --- | --- |
| Cc1ccc(C(=O)/C=C/Nc2cccc(O)c2)cc1 | 109% (inactive) |
| Oc1c(Cl)cc(Cl)c2cccnc12 | 142% (inactive) |
| O=C(O)c1ccccc1-c1ccccc1C(=O)Nc1ccc(-c2nc3cc(Cl)ccc3o2)cc1 | 99.3% (inactive) |
| COc1cccc2c(O)cc(=O)n(C)c12 | 103% (inactive) |
| CC(=O)Nn1cnc2c(c1=O)C1(CCCC1)Cc1ccccc1-2 | 89.6% (inactive) |
| C/C(=C\C(=O)c1ccccc1)Nc1ccc(O)cc1 | 103% (inactive) |
| COC1=C/C(=C/c2c(N)n3cc(C)sc3nc2=O)C=CC1=O | 124% (inactive) |
| Oc1ccc(F)c2cccnc12 | 101% (inactive) |
| COc1cccc(N/C=C/C(=O)c2ccc(C)cc2)c1 | 92.8% (inactive) |
| C=CCNc1nc(N)c([N+](=O)[O-])c(Nc2ccccc2OC)n1 | 127% (inactive) |
| Nn1cnc2c(c1=O)C1(CCCCC1)Cc1ccccc1-2 | 129% (inactive) |
| O=C(N/N=C/c1ccccc1F)c1cccc2ccccc12 | 104% (inactive) |
| COc1cccc(OCc2cc(C(=O)N3CCN(C)C(c4ccccc4)C3)no2)c1 (centres undefined) | 97.7% (inactive) |
| CCc1sc(C(=O)Nc2nc(-c3ccccn3)cs2)cc1C | 109% (inactive) |
| COc1cccc(N/C(C)=C/C(=O)c2ccc(Br)cc2)c1 | 104% (inactive) |
| Cc1ccc2nc(-c3ccc(NC(=O)c4cccnc4)cc3)oc2c1 | 104% (inactive) |
| Cc1cn2c(N)c(C=C3C=C(Cl)C(=O)C(Cl)=C3)c(=O)nc2s1 | 101% (inactive) |
| Oc1c(Br)cc(Br)c2cccnc12 | 189% (active) |
| CC1=CN2C(=N)/C(=C/c3ccc(C)o3)C(=O)N=C2S1 | 112% (inactive) |
